# Compound activity as filed in PubChem BioAssay.
# Most compounds without a hit are left out; they make up all but 5.7% or so of the library.
# KDM4E inh – blocks human JMJD2E demethylase activity; B2RXH2; JMJD2E catalytic domain, FDH-coupled NADH fluorescence (FDH is formaldehyde dehydrogenase); Potency, µM (doses to about 57.1 µM), usual class: inhibitors; hit rate 1.6% among 230,000; AID 2147; active = well fitted inhibition curve with a large enough effect, not every such curve was filed as active; inconclusive = small, poorly fitted or top-dose-only effect, or another doubt; inactive = no such curve, though single readings can be large or run the other way; also: nearly all actives have a fitted effect of over 50% in size
# PI5P4Ka inh – inhibitors of human PI5P4K alpha | P48426 | PI5P4Kalpha enzyme, ADP-Glo luminescence, 60 min; active compounds read low | max response, % | hit rate 1.2% among 330,000 | AID 652105; active = max response of -50% or lower; inconclusive = between -30% and -50%; inactive = -30% or higher; also: value at the top dose of about 77 µM
#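 Enzyme plus substrate dispensed, test compounds pinned in, then ATP (5 microM final) added. After 60 min at RT, ADP-Glo reagent 1 for 45 min and reagent 2 for 30 min preceded luminescence imaging.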
# HP1b binding inh – blocks HP1-beta chromodomain binding to methylated histone tails | P83916 | AlphaScreen HP1-beta / biotin-H3K9me3 peptide binding | Potency, µM (series often up to 114 µM), most hits filed as inhibitors | hit rate 0.56% among 390,000 | AID 540317; also: nearly all actives have a fitted effect of over 70% in size
#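 HP1-beta protein (50 nM final) preincubated 30 min at room temperature with biotinylated H3(1-18)K9me3 peptide (50 nM) in PBS pH 7.4, 0.01% Tween-20, then compound added for 30 min. AlphaScreen streptavidin donor/nickel chelate acceptor beads (10 ug/mL final), 30 min dark, luminescence read.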
# JMJD2A Tudor inh – JMJD2A Tudor domain (human) inhibition; O75164; AlphaScreen JMJD2A-Tudor / H3K4me3 peptide binding; Potency, µM (doses to about 114 µM), hits mostly inhibitors; hit rate 4.4% among 390,000; AID 504339; also: nearly all actives have a fitted effect of over 50% in size
# L3MBTL1 inh – inhibitors of human L3MBTL1. Q9Y468. AlphaScreen L3MBTL1–H3K9me1 peptide binding. Potency, µM (doses to about 57.1 µM), most hits filed as inhibitors. hit rate 0.66% among 230,000. AID 485360; also: nearly all actives have a fitted effect of over 60% in size
# Target sequence (Q9Y468 whole entry, looked up): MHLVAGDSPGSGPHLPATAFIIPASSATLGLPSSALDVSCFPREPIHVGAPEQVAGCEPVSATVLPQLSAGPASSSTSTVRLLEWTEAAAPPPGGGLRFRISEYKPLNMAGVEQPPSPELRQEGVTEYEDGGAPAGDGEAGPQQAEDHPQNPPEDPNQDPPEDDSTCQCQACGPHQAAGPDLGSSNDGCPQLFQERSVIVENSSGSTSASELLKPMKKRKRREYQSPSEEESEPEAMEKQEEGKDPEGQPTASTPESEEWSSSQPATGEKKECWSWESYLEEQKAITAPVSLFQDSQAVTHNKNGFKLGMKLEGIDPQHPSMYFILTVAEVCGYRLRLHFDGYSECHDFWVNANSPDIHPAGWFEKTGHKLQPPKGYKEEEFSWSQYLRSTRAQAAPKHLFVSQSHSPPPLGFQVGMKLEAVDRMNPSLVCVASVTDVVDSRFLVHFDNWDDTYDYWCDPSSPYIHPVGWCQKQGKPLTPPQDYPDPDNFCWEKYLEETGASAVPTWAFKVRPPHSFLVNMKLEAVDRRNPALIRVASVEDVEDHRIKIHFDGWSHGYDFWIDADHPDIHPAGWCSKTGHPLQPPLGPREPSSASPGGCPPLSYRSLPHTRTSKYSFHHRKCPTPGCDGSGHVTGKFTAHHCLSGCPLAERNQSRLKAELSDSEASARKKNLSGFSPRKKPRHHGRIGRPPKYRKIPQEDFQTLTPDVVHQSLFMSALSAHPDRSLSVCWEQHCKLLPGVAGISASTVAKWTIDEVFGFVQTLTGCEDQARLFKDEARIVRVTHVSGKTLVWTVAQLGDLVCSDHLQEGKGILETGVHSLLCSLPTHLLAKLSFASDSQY
#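 Read-out is AlphaScreen signal from streptavidin donor and nickel chelate acceptor beads (10 ug/mL final each) bridging L3MBTL1 (50 nM) and biotinylated K9-monomethylated H3(1-15) peptide (75 nM), after 30 min compound exposure at room temperature.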
# BAZ2B block – BAZ2B (human) inhibition. hit rate 4.4% among 360,000. AID 504333. Potency, µM (series often up to 114 µM), actives largely listed as inhibitors. AlphaScreen BAZ2B-H3K14Ac peptide displacement; also: nearly all actives have a fitted effect of over 60% in size
#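 Protein-peptide AlphaScreen: BAZ2B 50 nM, b-H3K14Ac 50 nM, 1x PBS pH 7.4 + 0.01% Tween-20. Preincubation 30 min RT; cpd 30 min RT (top 110 uM); beads 20 min RT, light-protected.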
# A number is an active result; n = inactive; u = inconclusive; x = no result given; ! = not active in a repeat; [ ] = dose if it differs, or a comment. Unless noted, calls follow the shape of the dose curve; as a rule, active = well fitted inhibition curve with a large enough effect; inconclusive = small, poorly fitted or top-dose-only effect; inactive = no such curve, though single readings can be large or run the other way.
SMILES,KDM4E inh,PI5P4Ka inh,HP1b binding inh,JMJD2A Tudor inh,L3MBTL1 inh,BAZ2B block
C[C@H](CO)N1C[C@H](C)[C@@H](CN(C)C(=O)NC2CCCCC2)Oc2ccc(NS(=O)(=O)c3cn(C)cn3)cc2C1=O,x,n,n,n,n,x
O=C(CCCN1C(=O)c2ccccc2C1=O)NC1=NCCS1,n,n,n,31.6µM,n,n
COC(=O)c1ccccc1OCCCCN1CC(C)OC(C)C1 (configuration not stated),n,n,u,1.8µM,n,35µM
COC(=O)c1ccccc1NC1=C/C(=N\S(=O)(=O)c2cccs2)c2ccccc2C1=O,u,u,7.1µM,4µM,x,1.4µM
Cc1cccc(Nc2nc(C)cc(C)c2C#N)c1,x,n,n,n,n[2.29 µM],n
Cc1ccc(C(=O)NC(=S)Nc2ccc(N3CCN(C(=O)c4ccco4)CC3)cc2)cc1,x,n,u,u,x,u
CCOc1ccc(C(CC(=O)Nc2cc(C)c(Cl)cc2OC)N2Cc3ccccc3C2=O)cc1OC (configuration not stated),x,x,n,n,x,u
Cc1ccc(C)c2sc(NC(=O)c3ccc(S(=O)(=O)N4CCC(C)CC4)cc3)nc12,x,x,n,n,x,n
CC(=O)C(=Nc1ccccc1Cl)NNc1ccc(Cl)cc1,n,n,50µM,32µM,u,28µM
O=C(N/N=C/c1cc(Br)cc(Br)c1O)c1cccc(N2CCCC2=O)c1,u,n,n,89.1µM,u,u
COC(=O)c1c(Cl)c2n3ccccc3c(C)c(-c3ccccc3)c-2c1C(=O)OC,u,n,u,u,u,u
CCC(CO)Oc1cc(NC(=O)c2cccc(Cl)c2)c2ncn(C(C)C)c2c1 (configuration not stated),x,n,n,u,n,79µM
Cc1cc(=O)oc2c(O)c(O)ccc12,2.24µM,n,n,10µM,x,x
COC(=O)C1=C(C)N(Cc2ccccc2)C(=NCCc2cccnc2)N[C@H]1c1ccccc1,x,n,n,u,n,56µM
COc1ccc(NCc2nc3ccccc3n2CCOc2ccccc2C)cc1,x,x,u,20µM,x,12.6µM
CCN(CC)CCSc1nc(O)c(-c2ccccc2)c(=O)n1-c1ccccc1,n,n,n,n,n,n
Cc1cccc(N2CCN(C(=O)C3CCN(C(=O)c4cc5sccc5n4C)CC3)CC2C)c1 (configuration not stated),x,x,n,u,x,35µM
C=CCn1c(CNC(=O)c2cccs2)nnc1SCC(=O)Nc1ccc(C(=O)O)cc1,n,-62.9,n,n,x,n
O=C1CCCN2N=C(SCC(=O)Nc3cccc(C(F)(F)F)c3)SC2=N1,x,n,n,n,x,n
CCCCC(=O)NC1(C(F)(F)F)C(=O)Nc2c1c(=O)[nH]c(=O)n2-c1ccc(F)cc1 (configuration not stated),x,x,n,n,x,n
Cc1nnc(C)n1/N=C/c1cc(Br)cc(Br)c1O,n,-50.2,n,n,x,50.1µM
O=C(NNS(=O)(=O)c1ccc(Cl)cc1)c1sccc1-n1cccc1,n,x,n,13µM,n,n
Cc1cc(C)n(C(C)CC(=O)NCc2ccc(N(C)C)cc2)n1 (configuration not stated),x,x,n,n,x,n
O=S(=O)(c1ccccc1)N1CCN(c2nc(-c3cccnc3)nc3ccccc23)CC1,x,n,n,n,n,50µM
O=C(O)Cc1ccc(O)c(O)c1,25µM,n,u,56µM,x,n
SMILES,KDM4E inh,PI5P4Ka inh,HP1b binding inh,JMJD2A Tudor inh,L3MBTL1 inh,BAZ2B block
Clc1ccc2nc(CN3CCCCCC3)cn2c1,u,n,n,89µM,n,u
Cn1cc(CN2CCc3c([nH]c4ccccc34)C2C(C)(C)C)cn1 (configuration not stated),u,n,n,n,n,n
O=C(CCN1C(=O)/C(=C/c2ccccc2F)SC1=S)NCCc1ccc(O)cc1,x,n,n,n,x,n
Cc1c(C(=O)O)sc2nc(/C=C/c3cccc(F)c3)[nH]c(=O)c12,x,-54.6,n,n,x,u
O=[N+]([O-])c1cccc(-n2cc3ccc([N+](=O)[O-])cc3n2)c1,x,n,n,n,n,n
Cc1ccc(NC(=O)CSc2ncnc3c2sc2ccccc23)cc1C,x,x,n,n,x,n
Cc1ccc(S(=O)(=O)N2CCN(c3nc(-c4ccnnc4)nc4ccccc34)CC2)cc1,x,x,n,32µM,x,x
O=C(O)COc1ccccc1/C=C1\SC(=S)N(NC(=O)c2ccccc2O)C1=O,x,u,n,3.2µM,13µM,14µM
O=[N+]([O-])c1ccc(/C=N/NC2=NS(=O)(=O)c3ccccc32)cc1,n,n,n,n,n,n
Cc1cc2ccccn2c1C(=O)c1ccc(C#N)cc1,x,n,n,n,x,u
CCC(=O)NC(c1cccs1)c1cc(Cl)c2ccccc2c1O (configuration not stated),x,x,n,n,n,u
CCN(CC)S(=O)(=O)c1ccc2c(c1)N(CC(=O)Nc1ccc(F)cc1F)C(=O)C1CCCN21 (configuration not stated),x,x,n,n,x,n
COC(=O)C1=C(C)NC(=O)/C1=C\c1cc(C)n(-c2cc(C)cc(C)c2)c1C,n,n,n,56µM,x,45µM
O=C1CCCC(O)=C1N=Nc1ccc(C(=O)O)cc1,u,u,45µM,n[11.4 µM],3.2µM,22µM
Cn1c(CCN2CCOCC2)nc2cc(NC(=O)COc3ccccc3)ccc21,u,n,n,n,n,n
N=c1c2c(-c3ccccc3)c(-c3ccccc3)n(Cc3ccco3)c2ncn1Cc1ccco1,n,n,u,50µM,n,25µM
CCOc1ccc(-n2nc(CO)c(C(=O)NCC(c3ccccc3)c3ccccc3)n2)cc1,x,x,n,n,x,n
O=C(Nc1ccc(O)c2c(=O)cc(-c3ccccc3Cl)oc12)c1cc(Cl)cc(Cl)c1,x,x,n,n,x,x
Cc1ccnc(NS(=O)(=O)c2ccc(NC(=O)C3C4C=CC(C4)C3C(=O)O)cc2)n1 (configuration not stated),n,n,n,n,n,n
CNc1c2c(nn1C)CCCC2,n,n,40µM!,20µM!,n,u
